NALP1 inh = blocks the NALP1 inflammasome reconstituted in yeast; inhibition, % at 10 µM; hit rate 0.61% among 280,000; S. cerevisiae NALP1/ASC/caspase-1 growth, X-gal OD620, 72 h; AID 2071; in the data active = inhibition mostly above about 24%, no sharp cut-off; inactive = mostly below about 32%
tim23-1 inh = growth inhibitors of tim23-1 mutant yeast. S. cerevisiae tim23-1 growth, BacTiter-Glo luminescence, 24 h. inhibition, % at 20 µM. hit rate 1.3% among 330,000. AID 463212;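 active = growth inhibition of the mutant yeast at or above 50%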;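 also: temperature-sensitive mutant grown at 25 °C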
PfHsp90 set2 = growth inhibition of yeast expressing Plasmodium Hsp90 | inhibition, % at 9.4 µM | S. cerevisiae expressing PfHsp90, BacTiter-Glo ATP, 48 h; yeast lacking PDR1 and PDR3 efflux regulators | hit rate 0.32% among 310,000;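 active = every replicate shows inhibition above about 80%, whatever the replicate mean, limit read from the data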
tim10-1 inh = inhibits growth of tim10-1 mutant yeast; S. cerevisiae tim10-1 ts strain growth, BacTiter-Glo, 24 h; hit rate 2.2% among 330,000; inhibition, % at 20 µM;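 active = inhibition of at least 40%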;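 also: mutant grown at 25 °C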
NALP3 yeast inh = inhibitors of NALP3 inflammasome in yeast | Yeast reconstituted NLRP3/ASC/caspase-1, beta-gal luminescence, 24 h | AID 2825 | hit rate 0.39% among 330,000 | inhibition, % at 10 µM;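 active = inhibition of 50% or more; inactive = inhibition below 50%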
TIM10 inh = growth inhibitors of TIM10 yeast strain; inhibition, % at 10 µM; hit rate 1.4% among 330,000; S. cerevisiae TIM10 strain growth, BacTiter-Glo luminescence, 24 h;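 active = inhibition of 40% or more at the single tested concentration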;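 also: wild-type TIM10 isogenic control strain grown at permissive 25 °C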
tim10 confirm = confirmation of TIM10 yeast growth inhibitors. inhibition, % at 10 µM. hit rate 63% among 4,600. shares compounds with TIM10 inh. AID 463215. S. cerevisiae tim10 strain growth, BacTiter-Glo luminescence, 24 h;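 active = inhibition of yeast growth at or above a set limit in either of two replicates at 10 µM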; also: this counterscreen used the strain with wild-type TIM10
Numbers stand for hits; - = inactive; . = no result shown. Sampled rows, rich in hits. Any-hit rate of the full collection: about 4.1%.

SMILES	NALP1 inh	tim23-1 inh	PfHsp90 set2	tim10-1 inh	NALP3 yeast inh	TIM10 inh	tim10 confirm
COc1ccc(C(=S)N2CCOCC2)cc1OC(=O)c1cccc([N+](=O)[O-])c1	-	-	-	-	-	41	-
CCC(C(=O)NCCN1CCOCC1)n1nc(C)n2c(cc3sccc32)c1=O (stereo not given)	-	-	-	-	-	-	.
CCOc1ccc(S(=O)(=O)N(CCO)CCO)cc1-c1nc2c(C(C)(C)C)nn(C)c2c(=O)[nH]1	-	-	-	-	-	-	.
Fc1ccc2[nH]c3c(c2c1)CN(C(=S)NCc1ccccc1)CC3	-	-	-	-	-	40.5	38.0
COc1cccc2cc(-c3n[nH]c(=S)n3C)oc12	-	-	-	-	-	41.5	-
CC(=O)c1ccc(NC(=O)CCNC(=O)c2ccc(Cl)cc2)cc1	-	-	-	-	-	-	.
Cc1ccc(S(=O)(=O)N(C)C[C@H]2Oc3ccc(NC(=O)Nc4c(C)noc4C)cc3CC(=O)N([C@@H](C)CO)C[C@@H]2C)cc1	.	-	-	-	-	-	.
CC(CC(=O)Nc1ccc(Cl)c([N+](=O)[O-])c1)c1ccccc1 (stereo not given)	-	-	-	-	-	42.3	-
CCCc1cc(C(=O)NNC(=S)NCC)c2ccccc2n1	-	-	-	-	-	-	.
C/C=C(\C)C(=O)OC1c2c(ccc3ccc(=O)oc23)OC(C)(C)C1OC(C)=O (stereo not given)	-	-	-	-	-	48	29
COc1ccccc1Cn1c(/C=C/c2ccccc2)nc2ccccc21	-	-	-	-	-	42.1	-
Cc1cc(N/N=C/c2ccc(O)cc2O)c2ccccc2n1	-	-	-	-	-	-	.
O=C(Nc1nccs1)c1csc2c1CCCC2	-	-	-	-	-	56.9	43.9
c1csc(C(c2nnnn2C2CCCCC2)N2CCN(c3nc4ccccc4s3)CC2)c1 (stereo not given)	-	.	-	.	.	.	.
CCc1ccc(-c2nc(SCC(=O)N(CC)C3CCS(=O)(=O)C3)n[nH]2)cc1 (stereo not given)	.	-	-	-	-	-	.
O=C1c2ccccc2C(O)(c2ccccc2)N1C1CC1 (stereo not given)	-	-	-	-	-	-	.
N#CC(C#N)=C1C=CC=CN1/C(=C\c1ccccc1)C(=O)c1cccs1	-	-	-	-	-	42.6	-
CCn1c(O)c(C=NCc2cccs2)c(=O)n(CC)c1=S	-	-	-	-	-	41.7	-
CCn1c(CNc2cccc(Cl)c2)nnc1SCc1ccccc1	-	-	-	-	-	41	49
CCC(C)n1c(-c2ccco2)nc2nc3ccccc3nc21 (stereo not given)	-	-	.	-	-	46.4	-
O=C(CCc1nc2ccccc2s1)Nc1ccccc1	-	-	-	-	-	47	-
O=[N+]([O-])c1ccc(C2CN=C(Nc3ccccc3)S2)cc1 (stereo not given)	-	-	-	-	-	-	.
COc1ccc(OC)c(NC(=O)c2cc(S(=O)(=O)N(C)C)ccc2N2CCCC2)c1	.	-	.	-	-	-	.
COc1ccc(C2CC(=O)C(C=NCC(C)C)=C(O)C2)cc1 (stereo not given)	-	-	-	-	-	97	-
COc1ccc(C(OC(=O)c2ccco2)C(=O)NC2CCCC2)cc1OC (stereo not given)	-	-	-	-	-	-	.
SMILES	NALP1 inh	tim23-1 inh	PfHsp90 set2	tim10-1 inh	NALP3 yeast inh	TIM10 inh	tim10 confirm
Nc1ccc([N+](=O)[O-])cc1C(=O)NNC(=O)c1ccco1	.	-	-	-	-	-	.
CCC(C)NC(=O)COc1ccc(OCc2ccccc2)cc1 (stereo not given)	-	-	-	-	-	41.6	33.5
CCn1cc(Br)c(C(=O)Nc2ccc(OC)cc2)n1	-	-	-	-	-	-	.
COCCN(Cc1ccccc1)C(=S)Nc1ccc(Cl)cc1	-	-	-	-	-	41.1	40.5
CCS(=O)(=O)c1nc(S(=O)(=O)c2ccc(C)cc2)c(NCCN2CCOCC2)s1	-	-	-	-	-	97.2	-
CCC1CCCCN1C(=O)CSc1nnc2nc(C)cc(C)n12 (stereo not given)	.	-	-	-	-	42.5	-
Cc1ccc2nc(-c3cccs3)oc(=O)c2c1	-	-	.	-	-	-	.
c1ccc(C(c2nnnn2C2CCCC2)N2CCN(c3nc4ccccc4s3)CC2)cc1 (stereo not given)	-	-	-	-	-	47	-
S=C(NCCc1ccccc1)N/N=C/c1ccc(Cl)cc1	.	-	-	-	-	41	33
Cc1ccc(Nc2n[nH]c(C)c2[N+](=O)[O-])cc1	-	-	-	-	-	-	.
CCN1CCCC1CNC(=O)c1cc2c(C)nc3ccccc3c2o1 (stereo not given)	-	-	-	-	-	-	.

Compound activity: PubChem BioAssay, several laboratories
